# Measured values reported in PubChem BioAssay (NCATS).
# Unmarked numbers belong to inactive results. Inconclusive results are not listed. Calls of active or inactive are those of the source. Unless noted, calls come from the whole dose curve; as a rule, active = well fitted curve in either direction with a large enough effect (not every such curve was filed as active); inconclusive = small, poorly fitted or top-dose-only effect, or another doubt; inactive = flat fitted curve, though single readings scatter.
# What was measured:
# [1] = molecular target: Lysosomal acid glucosylceramidase (Homo sapiens) (UniProt P04062); assay: Glucocerebrosidase-p2 (AID 348; in the data active = potency below about 10 µM; note: potency is the fitted concentration of half-maximal effect); conditions: purified GBA, blue fluorogenic substrate, 40 min
# Sequence of Lysosomal acid glucosylceramidase (Homo sapiens) (P04062 whole entry, looked up): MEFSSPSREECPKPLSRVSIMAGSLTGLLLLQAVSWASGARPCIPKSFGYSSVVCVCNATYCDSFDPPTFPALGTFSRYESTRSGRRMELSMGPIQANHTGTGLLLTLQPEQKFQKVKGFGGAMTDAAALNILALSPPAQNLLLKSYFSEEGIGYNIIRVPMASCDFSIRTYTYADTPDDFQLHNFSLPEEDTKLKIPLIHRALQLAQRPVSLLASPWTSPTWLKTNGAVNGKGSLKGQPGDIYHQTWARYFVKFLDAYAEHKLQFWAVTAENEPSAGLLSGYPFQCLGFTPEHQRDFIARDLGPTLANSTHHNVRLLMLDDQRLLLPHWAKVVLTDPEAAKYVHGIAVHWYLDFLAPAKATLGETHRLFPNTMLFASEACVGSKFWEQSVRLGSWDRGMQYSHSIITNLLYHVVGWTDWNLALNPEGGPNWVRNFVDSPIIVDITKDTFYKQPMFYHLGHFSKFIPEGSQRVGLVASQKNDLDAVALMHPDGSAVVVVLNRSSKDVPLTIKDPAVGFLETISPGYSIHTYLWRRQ
# How it was run: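 Normal human glucocerebrosidase (0.2 nM) with blue fluorogenic substrate (80 uM final) in citrate/phosphate pH 5.9 with 10mM sodium taurocholate, 0.01% tween-20; 40 min RT, NaOH/glycine stop; fluorescence Ex 365/Em 440; AC50 from a titration from 0.6 nM upwards.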
# [2] = AP1 Signaling Pathway (AID 357); conditions: ME-180 AP-1-bla reporter, EGF-induced, beta-lactamase ratio, 5 h; at 7.69 µM (top of the series) unless noted; note: % is set by controls: 0 for no effect and ±100 for the full control effect
# How it was run: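 Modulation of EGF-driven AP-1 transcription was assessed with a beta-lactamase reporter in ME-180 cells. Compound and EC50 EGF were co-incubated 5 hours at 37 °C before 2.5-hour CCF4 loading at room temperature and dual-emission reading.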
# [3] = molecular target: Cytochrome P450 1A2 (Homo sapiens) (UniProt P05177); assay: p450-cyp1a2 (AID 410; calls by dose curve; note: potency is the fitted concentration of half-maximal effect;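 for activity change, negative = inhibition: -100% = full effect of reference inhibitor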); conditions: recombinant CYP1A2, luciferin-ME demethylation, luminescence; series mostly up to 11.4 µM
# Sequence of Cytochrome P450 1A2 (Homo sapiens) (P05177 whole entry, looked up): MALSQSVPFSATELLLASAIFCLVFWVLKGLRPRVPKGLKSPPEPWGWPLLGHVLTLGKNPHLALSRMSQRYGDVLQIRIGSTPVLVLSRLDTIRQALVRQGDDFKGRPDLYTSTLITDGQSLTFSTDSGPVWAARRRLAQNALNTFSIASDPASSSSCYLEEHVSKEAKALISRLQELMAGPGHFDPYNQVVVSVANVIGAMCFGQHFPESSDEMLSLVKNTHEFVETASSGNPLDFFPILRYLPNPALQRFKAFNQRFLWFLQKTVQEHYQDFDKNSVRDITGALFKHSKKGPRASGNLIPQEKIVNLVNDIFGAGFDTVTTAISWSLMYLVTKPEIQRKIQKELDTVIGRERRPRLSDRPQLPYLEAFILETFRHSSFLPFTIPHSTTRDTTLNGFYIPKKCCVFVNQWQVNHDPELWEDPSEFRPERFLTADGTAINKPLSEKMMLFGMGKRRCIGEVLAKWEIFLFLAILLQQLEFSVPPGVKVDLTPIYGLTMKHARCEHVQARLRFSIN
# How it was run: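 Luminescent demethylation readout: Luciferin-ME (100uM, equal to Km) turned over by 20nM CYP1A2 for 60 min at room temperature after NADPH regeneration addition, following 10 min compound preincubation. Normalization used 57 uM furafylline as full inhibition.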
# [4] = Stat Signaling Pathway (AID 446); conditions: ME-180 SIE beta-lactamase reporter, IL-6 stimulated, 5 h; at 7.69 µM (top of the series) unless noted;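 note: ME-180 cervical cancer cells given 40 pM IL-6 alongside compound; SIE-controlled beta-lactamase reporter measured as 460/530 nm FRET emission ratio; % is set by controls: 0 for no effect and ±100 for the full control effect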
# How it was run: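 FRET read-out (405 nm excitation, 460/530 nm emission) of a beta-lactamase reporter under a STAT-inducible element in ME-180 cervical carcinoma cells. Cells with compound receive 40 pM IL-6 for 5 h. Values are normalised to AC90 stimulation and AC90 JAK-inhibitor controls.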
# [5] = molecular target: Glucocorticoid receptor (Homo sapiens) (UniProt P04150); assay: GR-GFP Redistribution (AID 450;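 active = compounds whose dose series gives a full or clear partial fitted curve of increased nuclear translocation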; note: potency is the fitted concentration of half-maximal effect); conditions: U2OS GR-GFP nuclear translocation, laser cytometry, 2 h
# Sequence of Glucocorticoid receptor (Homo sapiens) (P04150 whole entry, looked up, the tested form may be a part): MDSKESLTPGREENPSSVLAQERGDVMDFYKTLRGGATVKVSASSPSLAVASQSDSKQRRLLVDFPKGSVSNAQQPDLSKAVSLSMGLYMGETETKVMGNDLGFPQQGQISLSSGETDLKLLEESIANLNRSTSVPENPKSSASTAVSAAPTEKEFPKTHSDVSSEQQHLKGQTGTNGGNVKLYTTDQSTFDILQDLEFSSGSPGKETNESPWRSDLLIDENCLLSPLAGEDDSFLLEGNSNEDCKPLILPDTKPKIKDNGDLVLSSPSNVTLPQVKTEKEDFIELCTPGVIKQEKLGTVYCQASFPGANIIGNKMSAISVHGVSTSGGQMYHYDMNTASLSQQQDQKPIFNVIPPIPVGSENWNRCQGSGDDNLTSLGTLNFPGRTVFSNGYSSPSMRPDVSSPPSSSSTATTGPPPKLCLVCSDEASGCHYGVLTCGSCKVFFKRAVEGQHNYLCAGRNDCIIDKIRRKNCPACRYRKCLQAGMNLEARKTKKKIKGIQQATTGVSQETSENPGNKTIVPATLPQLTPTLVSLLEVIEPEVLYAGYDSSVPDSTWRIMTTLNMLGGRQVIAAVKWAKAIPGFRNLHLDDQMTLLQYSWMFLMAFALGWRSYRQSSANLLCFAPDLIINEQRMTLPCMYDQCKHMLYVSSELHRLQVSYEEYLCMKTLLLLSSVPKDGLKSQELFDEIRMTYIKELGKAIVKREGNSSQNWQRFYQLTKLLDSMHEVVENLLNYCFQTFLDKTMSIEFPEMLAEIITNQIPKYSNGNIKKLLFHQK
# [6] = molecular target: Glucocorticoid receptor (Homo sapiens) (UniProt P04150); assay: GR-EFC Redistribution (AID 451; calls by dose curve; note: potency is the fitted concentration of half-maximal effect); conditions: CHO-K1 GR-EFC translocation, beta-gal luminescence, 2 h
# How it was run: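 CHO-K1 cells stably expressing nuclear-localized β-gal enzyme acceptor and GR fused C-terminally to the enzyme donor fragment; ligand-driven nuclear translocation restores β-gal by complementation. Compounds titrated up to 46 uM final, 2 h at 37 °C; luminescence read.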
# [7] = molecular target: Mitogen-activated protein kinase 10 (Mus musculus) (UniProt Q61831); assay: JNK3 AlphaScreen Assay (AID 530); conditions: JNK3 lysate, c-Jun phosphorylation; series mostly up to 11.4 µM;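 note: kinase came from lysate of stimulated human HepG2 cells; signal reports phosphorylation of biotinylated GST-cJun 1-79 at Ser73 with 10 µM ATP; % is set by controls: 0 for no effect and ±100 for the full control effect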
# How it was run: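 Phosphorylation of biotinylated GST-cJun(1-79) at Ser73 is measured by AlphaScreen proximity luminescence. Enzyme is JNK3 in HepG2 lysates activated with interleukin-1beta and tumor necrosis factor alpha; ATP is 10 uM final.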
# [8] = molecular target: 3',5'-cyclic-AMP phosphodiesterase 4B (Homo sapiens) (UniProt Q07343); assay: qHTS Assay for Inhibitors of PDE-IV (AID 607; active = well fitted activation curve with a large enough effect in the main read-out, with a control signal flat, not every such curve was filed as active; note: % of control where 0% means no effect); conditions: HEK293 ACTOne CNG channel cells, membrane potential fluorescence; series mostly up to 22.9 µM
# Sequence of 3',5'-cyclic-AMP phosphodiesterase 4B (Homo sapiens) (Q07343 whole entry, looked up): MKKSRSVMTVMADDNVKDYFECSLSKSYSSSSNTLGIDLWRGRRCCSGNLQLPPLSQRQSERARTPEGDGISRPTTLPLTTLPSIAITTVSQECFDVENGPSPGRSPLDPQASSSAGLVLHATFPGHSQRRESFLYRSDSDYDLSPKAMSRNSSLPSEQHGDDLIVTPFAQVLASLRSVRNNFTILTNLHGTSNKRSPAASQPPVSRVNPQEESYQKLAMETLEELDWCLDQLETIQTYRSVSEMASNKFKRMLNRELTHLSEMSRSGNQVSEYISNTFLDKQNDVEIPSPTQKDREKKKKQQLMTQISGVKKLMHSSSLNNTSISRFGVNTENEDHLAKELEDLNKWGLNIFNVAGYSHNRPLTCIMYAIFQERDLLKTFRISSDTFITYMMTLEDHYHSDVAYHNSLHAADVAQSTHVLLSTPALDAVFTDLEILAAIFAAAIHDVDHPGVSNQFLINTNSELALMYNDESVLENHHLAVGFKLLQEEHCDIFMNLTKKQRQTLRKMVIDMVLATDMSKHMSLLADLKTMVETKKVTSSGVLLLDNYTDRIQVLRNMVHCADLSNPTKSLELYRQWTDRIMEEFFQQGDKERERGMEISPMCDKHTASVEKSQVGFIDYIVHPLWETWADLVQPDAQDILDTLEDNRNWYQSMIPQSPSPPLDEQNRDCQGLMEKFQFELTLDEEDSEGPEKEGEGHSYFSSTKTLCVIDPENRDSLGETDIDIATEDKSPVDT
# How it was run: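 Cell-based read-out of cAMP via a modified cyclic nucleotide-gated channel and membrane potential dye (535/590 nm) in HEK293 cells expressing PDE4 endogenously. Compounds tested up to 22.9 uM final; 100 uM RO 20-1724 reference.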
# [9] = NFAT Signaling Pathway (AID 444); conditions: Jurkat NFAT-bla M1, carbachol, beta-lactamase ratio, 5 h; at 7.69 µM (top of the series) unless noted;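 note: carbachol stimulus at about its EC50 of 1 µM final; % is set by controls: 0 for no effect and ±100 for the full control effect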
# How it was run: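 Jurkat cells carrying an NFAT-driven β-lactamase reporter and co-transfected muscarinic M1 receptor were treated with compound plus carbachol (1 uM final, an EC50 level) for 5 h at 37 °C. CCF4 loading followed for 1 h at RT; 460/530 nm ratio gave %activity.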
# [10] = molecular target: Cytochrome P450 3A4 (Homo sapiens) (UniProt P08684); assay: qHTS Assay for Activators of Cytochrome P450 3A4 (AID 885; active = well fitted curve in the direction sought with a large enough effect; an effect the other way counts as inactive or inconclusive; note: nearly all actives have a fitted effect of over 65% in size); conditions: recombinant CYP3A4, Luciferin-PPXE luminescence, 60 min; series mostly up to 11.4 µM
# Sequence of Cytochrome P450 3A4 (Homo sapiens) (P08684 whole entry, looked up): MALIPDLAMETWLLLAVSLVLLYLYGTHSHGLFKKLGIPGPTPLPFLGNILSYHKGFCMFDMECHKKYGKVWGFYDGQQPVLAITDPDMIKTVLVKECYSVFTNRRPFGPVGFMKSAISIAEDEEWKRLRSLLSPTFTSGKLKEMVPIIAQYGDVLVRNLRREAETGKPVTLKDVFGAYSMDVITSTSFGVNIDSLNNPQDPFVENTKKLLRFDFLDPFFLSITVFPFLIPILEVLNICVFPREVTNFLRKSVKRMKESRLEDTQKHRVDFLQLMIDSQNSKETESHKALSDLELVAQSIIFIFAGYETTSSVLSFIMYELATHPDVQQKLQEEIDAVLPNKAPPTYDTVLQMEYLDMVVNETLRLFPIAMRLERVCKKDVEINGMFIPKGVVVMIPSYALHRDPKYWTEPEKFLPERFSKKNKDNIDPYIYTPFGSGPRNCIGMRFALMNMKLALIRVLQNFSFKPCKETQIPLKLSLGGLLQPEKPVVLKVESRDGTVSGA
# How it was run: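 Luminescent readout of luciferin formed from 25 uM Luciferin-PPXE (KM level) by 20 nM CYP3A4 in 200 mM KPO4, with 60 min NADPH-driven reaction at room temperature after 10 min compound exposure. Ketoconazole (57 uM) defined 100% inhibition.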
# [11] = molecular target: Cytochrome P450 2C19 (Homo sapiens) (UniProt P33261); assay: qHTS Assay for Inhibitors and Substrates of Cytochrome P450 2C19 (AID 899; active = well fitted curve in the direction sought with a large enough effect; an effect the other way counts as inactive or inconclusive; note: nearly all actives have a fitted effect of over 60% in size; note: potency is the fitted concentration of half-maximal effect); conditions: recombinant CYP2C19, luciferin-H EGE luminescence; series mostly up to 11.4 µM
# Sequence of Cytochrome P450 2C19 (Homo sapiens) (P33261 whole entry, looked up): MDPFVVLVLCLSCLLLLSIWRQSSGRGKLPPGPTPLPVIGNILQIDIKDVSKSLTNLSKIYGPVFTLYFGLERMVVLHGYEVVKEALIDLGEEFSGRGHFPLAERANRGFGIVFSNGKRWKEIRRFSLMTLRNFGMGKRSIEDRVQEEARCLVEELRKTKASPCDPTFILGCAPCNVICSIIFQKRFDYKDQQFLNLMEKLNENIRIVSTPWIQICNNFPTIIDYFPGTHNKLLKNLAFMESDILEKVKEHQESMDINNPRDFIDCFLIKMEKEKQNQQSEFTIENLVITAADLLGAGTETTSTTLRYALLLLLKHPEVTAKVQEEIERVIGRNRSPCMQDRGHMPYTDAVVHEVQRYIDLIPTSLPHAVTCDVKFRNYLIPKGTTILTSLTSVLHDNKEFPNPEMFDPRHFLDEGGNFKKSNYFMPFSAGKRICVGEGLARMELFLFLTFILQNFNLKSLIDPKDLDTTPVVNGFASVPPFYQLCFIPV
# How it was run: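 In 50mM KPO4, the reaction held 5nM enzyme and KM-level (10uM) Luciferin-H EGE; it ran 60 min at 37C after NADPH regeneration and a 10 min compound preincubation. Luminescence values were scaled to 57uM ketoconazole as complete inhibition.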
# [12] = qHTS Assay for Identification of Small Molecule Agonists for Hypoxia Response Element Signaling Pathway (AID 914; active = well fitted activation curve with a large enough effect in the signal ratio, with a control signal flat, not every such curve was filed as active; the % refers to the signal ratio; note: % of control where 0% means no effect); conditions: ME-180 (cervical carcinoma) HRE-bla reporter, beta-lactamase ratio, CoCl2, 17 h; activation: hits give high values
# How it was run: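 A beta-lactamase reporter under hypoxia response element control in ME-180 cells served as the system. Compound titrations plus EC50 CoCl2 ran 17 h at 37 degrees Celsius; AC50 values were fitted from %Activity.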
# [13] = molecular target: Cytochrome P450 2C9 (Homo sapiens) (UniProt P11712); assay: qHTS Assay for Inhibitors and Substrates of Cytochrome P450 2C9 (AID 883; active = well fitted curve in the direction sought with a large enough effect; an effect the other way counts as inactive or inconclusive; note: nearly all actives have a fitted effect of over 60% in size; note: potency is the fitted concentration of half-maximal effect); conditions: recombinant CYP2C9, luciferin-H luminescence, 60 min; series mostly up to 11.4 µM
# Sequence of Cytochrome P450 2C9 (Homo sapiens) (P11712 whole entry, looked up): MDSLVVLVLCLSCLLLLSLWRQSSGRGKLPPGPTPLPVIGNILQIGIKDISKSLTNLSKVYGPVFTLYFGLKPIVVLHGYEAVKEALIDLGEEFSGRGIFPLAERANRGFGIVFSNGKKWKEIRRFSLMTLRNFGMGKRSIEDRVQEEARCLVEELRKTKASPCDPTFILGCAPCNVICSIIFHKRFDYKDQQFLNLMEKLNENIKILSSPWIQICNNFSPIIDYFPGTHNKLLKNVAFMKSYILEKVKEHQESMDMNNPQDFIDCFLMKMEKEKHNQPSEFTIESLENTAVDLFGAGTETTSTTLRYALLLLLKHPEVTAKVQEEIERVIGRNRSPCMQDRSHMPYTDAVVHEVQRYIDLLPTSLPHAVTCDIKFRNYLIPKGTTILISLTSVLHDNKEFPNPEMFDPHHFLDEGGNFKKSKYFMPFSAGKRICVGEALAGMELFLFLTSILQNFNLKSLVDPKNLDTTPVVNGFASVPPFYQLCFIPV
# How it was run: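 CYP2C9 deoxyluciferin hydroxylation, 37C, 60 min with NADPH regeneration; 10nM enzyme, 100uM Luciferin-H (KM). Glo detection reagent stopped reaction; luminescence normalized to sulphaphenazole (57uM) full inhibition.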
# [14] = molecular target: Cytochrome P450 3A4 (Homo sapiens) (UniProt P08684); assay: qHTS Assay for Inhibitors and Substrates of Cytochrome P450 3A4 (AID 884; active = well fitted curve in the direction sought with a large enough effect; an effect the other way counts as inactive or inconclusive; note: potency is the fitted concentration of half-maximal effect; nearly all actives have a fitted effect of over 50% in size); conditions: recombinant CYP3A4, Luciferin-PPXE luminescence; series mostly up to 57.1 µM
# How it was run: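 Luminescent readout of luciferin produced by CYP3A4 (20 nM) dealkylation of Luciferin-PPXE, 25 uM (its KM). NADPH-driven reaction ran 60 min at RT after 10 min compound preincubation; data scaled to 57 uM ketoconazole as 100% inhibition.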
SMILES,Potency [1],"activity change, negative = inhibition [2] [%]",Potency [3],"activity, negative = inhibition [4] [%]",Potency [5] [µM],Potency [6] [µM],Potency [7],Potency [8],"activity change, negative = inhibition [9] [%]",Potency [10],"activity change, negative = inhibition [3]",Potency [11],activation [12] [%],Potency [13],Potency [14]
C[C@@]12CC[C@@H]3[C@H](CCC4=CC(=O)CC[C@]43C)[C@@H]1CC[C@@H]2C(=O)Cn1cnc2c(=S)nc[nH]c21,> 11.4 µM,2.82,inactive,-2.06,> 46,> 9.22,inactive,inactive,–,–,–,–,–,–,–
COCCn1c(=O)c(-c2ccccc2)nc2cnc(Nc3ccccc3)nc21,> 11.4 µM,-24.1,5.01 µM (active),–,> 9.22,> 46,inactive,–,10.4,inactive,–,–,–,–,–
CC(C)NC[C@@H](O)c1ccc(O)c2ncccc12,> 11.4 µM,-5.62,–,–,> 46,> 9.22,inactive,inactive,14,–,-12.1% [at 2.29 µM],inactive,–,–,–
O[C@@H](c1cc([C@@]23C[C@H]4CC[C@@H]2C[C@H](C4)C3)nc2c(Cl)cc(Cl)cc12)[C@@H]1CCCCN1,> 11.4 µM,1.64,–,0.88,> 46,> 9.22,inactive,inactive,–,–,-10.5% [at 2.29 µM],–,–,–,–
CC(C)c1ccc(/C(C(=O)O)=C(\O)C(=O)O)cc1,> 11.4 µM,-1.43,inactive,-0.351,> 46,> 9.22,inactive,inactive,–,–,–,–,–,–,–
O[C@@H](c1cc(C(F)(F)F)nc2c(Cl)cc(Cl)cc12)[C@@H]1CCCCN1,> 11.4 µM,14.2,3.98 µM (active),-0.0324,> 46,> 9.22,inactive,inactive,–,–,–,–,–,–,–
C[C@]1(O)CC[C@H]2[C@H]3CC=C4N5CCN=C5CC[C@@]4(C)[C@H]3CC[C@@]21C,> 11.4 µM,-0.00324,–,-6.8,> 46,> 9.22,inactive,inactive,–,–,-12.8% [at 2.29 µM],–,–,–,–
COc1ccc2c3c(ccc2c1)N[C@H](C(=O)O)CC3,> 11.4 µM,-4.14,0.501 µM (active),-6.67,> 46,> 9.22,inactive,inactive,–,–,–,–,–,–,–
O=C(CSc1nc2ccccc2s1)c1sc2sc3ccccc3[n+]2c1O,> 11.4 µM,-9.47,5.01 µM (active),–,> 46,> 9.22,inactive,inactive,6.64,–,–,–,-16.9,–,–
COc1ccccc1CCn1c(=O)c(-c2ccc(F)cc2)nc2cncnc21,> 11.4 µM,-8.06,1 µM (active),–,> 9.22,> 46,inactive,–,-26.6,inactive,–,316 nM (active),–,3.98 µM (active),3.98 µM (active)
Cn1ncc2c(Nc3cccc(Cl)c3)nc(Nc3cccc(Cl)c3)nc21,7.36 µM (active),-0.941,3.98 µM (active),4.09,> 46,> 9.22,inactive,inactive,–,inactive,–,–,–,–,–
O=C(O)CCNc1ncnc2nc[nH]c12,> 11.4 µM,8.82,inactive,-5.64,> 46,> 9.22,inactive,inactive,–,–,–,–,–,–,–
Cc1ccc(S(=O)(=O)Nc2ccccc2C=O)cc1,> 11.4 µM,-0.783,inactive,24,> 46,> 9.22,inactive,inactive,–,–,–,5010 nM (active),–,inactive,–
